According to PubChem BioAssay (Tox21):
Inconclusive results are not listed. Active and inactive are the calls of the source. Calls follow the shape of the full dose curve.

How the values were obtained:
[1] = target: Acetylcholinesterase (Homo sapiens) (UniProt P22303); test: Acetylcholinesterase (AChE) small molecule antagonists: colormetric cell-based qHTS assay (AID 1347395); also: nearly all actives have a fitted effect of over 30% in size
Summary of the method: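 Neuroblastoma line SH-SY5Y supplied the enzyme; cells were preincubated with compound for 30 min at 37 C and 5% CO2. Acetylthiocholine with DTNB was then added for 90 min at 37 C, and thiocholine was measured by colour.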

[2] = target: Acetylcholinesterase (Homo sapiens) (UniProt P22303); test: Acetylcholinesterase (AChE) small molecule antagonists: enzyme-based qHTS assay (AID 1347397); details: Potency: AChE enzyme activity inhibition; outcome: AChE enzyme activity inhibition; also: nearly all actives have a fitted effect of over 55% in size
Summary of the method: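 Absorbance-based detection of thiocholine with DTNB served as the read-out. Recombinant human AChE was exposed to compound for 30 min at RT before a 10 min RT incubation with acetylthiocholine.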

[3] = target: Acetylcholinesterase (Homo sapiens) (UniProt P22303); test: Acetylcholinesterase (AChE) small molecule antagonists: fluorescence cell-based qHTS assay (AID 1347398); details: Potency: AChE activity; outcome: AChE activity; also: nearly all actives have a fitted effect of over 50% in size
Summary of the method: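 Fluorimetric cell-based assay: intact SH-SY5Y cells, 30 min compound preincubation at 37 C, acetylthiocholine substrate with thiol probe Thiolite Green, 40 min RT development, fluorescence 490/520 nm.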

[4] = target: Acetylcholinesterase (Homo sapiens) (UniProt P22303); test: Acetylcholinesterase (AChE) small molecule antagonists: enzyme-based qHTS assay with human liver microsomes (AID 1347399); details: Potency: qHTS inhibition; outcome: qHTS inhibition; also: nearly all actives have a fitted effect of over 60% in size
Summary of the method: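 Recombinant human AChE (50 mU/mL in the enzyme mix) and human liver microsomes (0.25 mg/mL final) were preincubated with compound and NADPH (0.25 mg/mL final) for 30 min at 37 C. Acetylthiocholine/DTNB was then added; thiocholine was read colorimetrically after 10 min at room temperature.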
% is scaled to controls: 0 for no effect and ±100 for the full control effect.

Sequence of Acetylcholinesterase (Homo sapiens) (P22303 whole entry, looked up): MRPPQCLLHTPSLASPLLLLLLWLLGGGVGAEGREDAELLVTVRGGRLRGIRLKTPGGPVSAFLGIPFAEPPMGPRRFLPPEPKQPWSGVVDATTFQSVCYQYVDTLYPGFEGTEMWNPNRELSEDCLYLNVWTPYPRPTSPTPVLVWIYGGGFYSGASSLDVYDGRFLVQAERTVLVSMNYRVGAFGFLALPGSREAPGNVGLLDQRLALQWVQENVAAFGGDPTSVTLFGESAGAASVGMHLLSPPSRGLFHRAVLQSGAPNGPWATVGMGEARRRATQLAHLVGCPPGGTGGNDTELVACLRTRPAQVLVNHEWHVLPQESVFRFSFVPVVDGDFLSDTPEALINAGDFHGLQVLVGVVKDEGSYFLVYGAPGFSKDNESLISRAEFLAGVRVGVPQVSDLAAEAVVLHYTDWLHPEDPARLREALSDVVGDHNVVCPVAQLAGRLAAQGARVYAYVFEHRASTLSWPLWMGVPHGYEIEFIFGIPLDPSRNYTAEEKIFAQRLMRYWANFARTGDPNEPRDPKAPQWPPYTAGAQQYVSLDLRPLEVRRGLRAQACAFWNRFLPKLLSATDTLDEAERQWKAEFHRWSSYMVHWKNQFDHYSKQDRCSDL

CC1(C)C(=O)N(Br)C(=O)N1Cl
inactive: Potency [1] | Potency [2] | Potency [3] | Potency [4]

CCC(CC)CO
inactive: Potency [1] | Potency [2] | Potency [3] | Potency [4]

O=[N+]([O-])c1ccc2[nH]ncc2c1
inactive: Potency [1] | Potency [2] | Potency [3] | Potency [4]

COc1ccc2c(c1)c1c3n2CCN(C)C3=NCC1
inactive: Potency [1] | Potency [2] | Potency [3] | Potency [4]

O=C(Oc1ccccc1)c1cccc(C(=O)Oc2ccccc2)c1
inactive: Potency [1] | Potency [2] | Potency [3] | Potency [4]

COc1cc(C(C)C)ccc1C
inactive: activity, negative = inhibition [1] 0.291% [at 23.6 µM] | activity change, negative = inhibition [2] 1.63% [at 23.6 µM] | activity change, negative = inhibition [3] 2.94% [at 23.8 µM] | activity change, negative = inhibition [4] -4.86% [at 23.6 µM]

CN1CCN(CC(=O)N2c3ccccc3C(=O)Nc3cccnc32)CC1
inactive: activity, negative = inhibition [1] 0.44% [at 10.5 µM] | activity change, negative = inhibition [2] 0.584% [at 10.5 µM] | activity change, negative = inhibition [3] 5.87% [at 10.5 µM] | activity change, negative = inhibition [4] -0.472% [at 10.5 µM]

CC(C)(C)NCCNC(C)(C)C
inactive: Potency [1] | Potency [2] | Potency [3] | Potency [4]

CCCC(=O)O[C@]1(C(=O)COC(=O)CC)CC[C@H]2[C@@H]3CCC4=CC(=O)CC[C@]4(C)[C@H]3[C@@H](O)C[C@@]21C
inactive: activity, negative = inhibition [1] 0.0881% [at 23.6 µM] | activity change, negative = inhibition [2] 0.139% [at 23.6 µM] | activity change, negative = inhibition [3] 1.87% [at 23.8 µM] | activity change, negative = inhibition [4] -1.51% [at 23.6 µM]

CC1(C)[C@@H](O)CC[C@]2(C)[C@H]3C(=O)C=C4[C@@H]5C[C@@](C)(C(=O)O)CC[C@]5(C)CC[C@@]4(C)[C@]3(C)CC[C@@H]12
inactive: Potency [1] | Potency [2] | Potency [3] | Potency [4]
